Results as given in PubChem BioAssay (NCATS).
Inconclusive results are not listed. Entries that show only a call come without a potency. Active and inactive are the calls of the source. Calls follow the shape of the dose curve; as a rule, active = well fitted inhibition curve with a large enough effect; inconclusive = small, poorly fitted or top-dose-only effect; inactive = no such curve, though single readings can be large or run the other way.

experiment: qHTS to identify inhibitors of the type 1 interferon - major histocompatibility complex class I in skeletal muscle: primary screen against the NCATS Mechanism Interrogation Plate v5.0 (MIPE) Libary (AID 1347411); details: iHSKM cells + IFN-b, HiBiT-tagged MHC-I luminescence, 24 h; series mostly up to 45.8 µM; also: nearly all actives have a fitted effect of over 65% in size
Source text: Assay Submitter (PI): Travis B. Kinder Ph.D. & James Inglese Ph.D.
Assay Development and Screening Technology Laboratory (ADST)
National Center for Advancing Translational Sciences (NCATS), Rockville, MD
National Institute of Health (NIH), Bethesda, Maryland
Idiopathic inflammatory myopathies, collectively referred to as myositis, are a group of rare autoimmune diseases characterized by skeletal muscle inflammation, weakness, and usually accompanied by systemic pathologies of the skin, lungs, or vasculature. Current immunosuppressive therapies and glucocorticoids are often not curative and are accompanied by harsh side effects, especially in children with juvenile myositis. We initiated a drug repurposing and development program to identify more targeted, less toxic therapeutics to treat myositis. Although its cause is not known, muscle from a subset of patients have an abundance of the inflammatory type 1 interferon (IFN) and a down-stream product major histocompatibility complex class I (MHC class I), which are both thought to contribute to damage and weakness. We conducted quantitative high throughput screening on 6,576 compounds (4,679 unique) through a series of cell-based assays to identify those that inhibit the IFN-stimulated expression of MHC class I in muscle precursor cells (myoblasts). The compound identification and evaluation strategy utilized a primary screen with reporter-tagged MHC class I in genome-engineered myoblasts, ATP content counter screen for viability, HLA-ABC immunofluorescence secondary screen, and HLA-B RT-qPCR tertiary screen.
The primary screen utilized CRISPR/Cas9 genome-engineering of immortalized human myoblasts, C25cl48, where a pro-luminescent reporter HiBit was fused to the C-terminus of endogenous MHC class I allele HLA-B*08:01 (HLA-B HiBit myoblasts). HiBit is an 11 amino acid fragment of NanoLuc luminescent reporter (Promega Corporation), and when complexed to the larger LgBit fragment, the reconstituted enzyme produces light in the presence of furimazine substrate (Schwinn et al., 2018). Briefly, HLA-B HiBit myoblasts were plated into 1536-well plates, treated with 4.0 ng/ml human IFN-beta and 2,480 compounds from the NCATS Mechanism Interrogation Plate v5.0 (MIPE5.0) in an 11-point, 1:3 titration with a high final concentration of 46 uM. After 24 hrs of treatment, cells were assayed by Nano-Glo HiBiT Lytic Detection System (Promega) and luminescence measured by a ViewLux 1430 Ultra HTS (Perkin Elmer).
Schwinn MK, Machleidt T, Zimmerman K, Eggers CT, Dixon AS, Hurst R, Hall MP, Encell LP, Binkowski BF, Wood K V. 2018. CRISPR-Mediated Tagging of Endogenous Proteins with a Luminescent Peptide. ACS Chem Biol 13:467-474. doi:10.1021/acschembio.7b00549
PROTOCOL TABLE (as described by Inglese et al., 2007)
SEQUENCE No. (e.g., 1, 2, 3, etc.); […] (e.g., Cells, Incubation, Reagent, etc.); VALUE; DESCRIPTION
1a; Cells; 5 uL; Use a Multidrop Combi (Thermo Scientific) to seed 300 cells/well into 24 Greiner 1536 well white/solid bottom, high base, TC plates in 5 ul/well of iHSKM growth medium (GM) without dexamethasone into columns 1+2. Add metal lids with gas-exchange holes
1b; Cells; 5 uL; Use a Multidrop Combi (Thermo Scientific) to seed 300 cells/well into 24 Greiner 1536 well white/solid bottom, high base, TC plates in 5 ul/well of iHSKM GM without dexamethasone + 4 ng/ml IFN-b into columns 3 - 48. Add metal lids with gas-exchange holes
2; Incubate; 1 hr; Incubate at 37 C, 5% CO2, 95% RH
3; Compounds; 23 nl; Use Pin Tool (Wako) to transfer DMSO control, ruxolitinib IFN-b inhibitor control [High Concentration = 80 uM final, 16-pt, 1:2 in duplicate], and library compounds in DMSO
4; Incubate; 24 hrs; Incubate at 37 C, 5% CO2, 95% RH
5; Dispense; 2.5 ul; Use BioRAPTR FRD (Beckman Coulter) to add HiBit lytic reagent
6; Incubate; 10 min; Incubate in the dark at ambient temperature for lysis
7; Detector; 5 sec; Measure luminescence with ViewLux 1430 Ultra HTS (Perkin Elmer). […]
Potency is read from the fitted curve at half-maximal effect.

Q: With Cc1cc(SCc2sc(-c3ccc(C(F)(F)F)cc3)nc2C)ccc1OCC(=O)O as the compound, how does the Potency read?
A: The Potency was “inactive”.

Q: With COc1ccc(CCN2CCN(CCCc3ccccc3)CC2)cc1OC as the compound, how does the Potency read?
A: The Potency was “inactive”.

Q: Which Potency does the source give for Nc1nc2[nH]cc(CCc3ccc(C(=O)N[C@@H](CCC(=O)O)C(=O)O)cc3)c2c(=O)[nH]1 here?
A: Its Potency is “inactive”.

Q: Which Potency does the source give for CC(C)C[C@H](NC(=O)[C@@H](O)[C@H](N)Cc1ccccc1)C(=O)O here?
A: Its Potency is “inactive”.

Q: With Cc1cc2c(F)c(Oc3ncnn4cc(OC[C@@H](C)O)c(C)c34)ccc2[nH]1 as the compound, how does the Potency read?
A: Its Potency is “inactive”.

Q: For CC[C@H](Nc1ncnc2nc[nH]c12)c1nc2cccc(F)c2c(=O)n1-c1ccccc1, which Potency is on record?
A: Its Potency is “inactive”.

Q: With CC(C[N+](C)(C)C)OC(N)=O (stereo not given) as the compound, how does the Potency read?
A: The Potency was “inactive”.

Q: For O=C1CCCC2=C1C(c1[nH]ncc1Cl)N=C(Nc1nc3ccccc3o1)N2 (stereo not given), which Potency is on record?
A: Its Potency is “inactive”.

Q: Which Potency does the source give for Cc1c(C)c2c(c(C)c1O)CCC(C)(COc1ccc(CC3SC(=O)NC3=O)cc1)O2 (stereo not given) here?
A: The Potency was “inactive”.

Q: For Cn1cnc([N+](=O)[O-])c1Sc1ncnc2nc[nH]c12, which Potency is on record?
A: Its Potency is “inactive”.

Q: For CN(C)C(=O)c1ccc(S(=O)(=O)c2ccc(NC(=O)[C@@](C)(O)C(F)(F)F)c(Cl)c2)cc1, which Potency is on record?
A: The Potency was “inactive”.

Q: For CC(=O)Oc1ccccc1C(=O)O, which Potency is on record?
A: Its Potency is “inactive”.

Q: With CC(C)(Sc1ccc(CCN(CCCCC2CCCCC2)C(=O)NC2CCCCC2)cc1)C(=O)O as the compound, how does the Potency read?
A: The Potency was “inactive”.

Q: Which Potency does the source give for Cc1cc([C@@H](C)Nc2ccccc2C(=O)O)c2nc(N3CCOCC3)cc(=O)n2c1 here?
A: The Potency was “inactive”.

Q: With COc1ccc(COc2cc3oc(=O)c4cc(C(C)O)ccc4c3cc2OC)cc1 (stereo not given) as the compound, how does the Potency read?
A: The Potency was “inactive”.

Q: For CNC(=O)c1ccc(N2C(=S)N(c3ccc(C#N)c(C(F)(F)F)c3)C(=O)C2(C)C)cc1F, which Potency is on record?
A: The Potency was “inactive”.

Q: Which Potency does the source give for C1COC(NC(C2CC2)C2CC2)=N1 here?
A: Its Potency is “inactive”.

Q: For Cc1cc(-c2ccc(CC(=O)Nc3ccc(-c4cccnc4)cc3)cc2)ccn1, which Potency is on record?
A: The Potency was “inactive”.

Q: Which Potency does the source give for NC(=O)C1CCCc2c1[nH]c1ccc(Cl)cc21 (stereo not given) here?
A: Its Potency is “inactive”.

Q: Which Potency does the source give for O=C1CCC(N2C(=O)c3ccccc3C2=O)C(=O)N1 (stereo not given) here?
A: Its Potency is “inactive”.

Q: With Nc1cccc(S(=O)(=O)N2CCCN(S(=O)(=O)c3ccc4c(c3)OCCO4)CC2)c1 as the compound, how does the Potency read?
A: Its Potency is “inactive”.

Q: For OC[C@H](Cc1ccccc1)Nc1nc(Oc2ccc3c(c2)CCC3)nc2c1ncn2Cc1ccc(-c2ccccc2)cc1, which Potency is on record?
A: Its Potency is “inactive”.

Q: For CC(C)(C)OC(=O)CN(Cc1ccc(Cl)cc1)Cc1ccc([N+](=O)[O-])s1, which Potency is on record?
A: Its Potency is “inactive”.

Q: For CS(=O)(=O)Oc1ccc2c(NC(N)=O)c(C(=O)c3ccc(Cl)cc3Cl)oc2c1, which Potency is on record?
A: The Potency was “inactive”.

Q: Which Potency does the source give for O=c1[nH]c(-c2ccc(C(F)(F)F)cc2)nc2c1CSCC2 here?
A: The Potency was “inactive”.

Q: For COc1ccc(CC2=NN3C([C@@H](CCc4ccccc4)[C@@H](C)O)=NC(C)C3C(=O)N2)cc1OC (stereo not given in full), which Potency is on record?
A: The Potency was “inactive”.

Q: Which Potency does the source give for Cc1ccc(N(CC2=NCCN2)c2cccc(O)c2)cc1 here?
A: The Potency was “inactive”.

Q: With CCn1cc(C(=O)O)c(=O)c2cc(F)c(N3CCNC(C)C3)c(F)c21 (stereo not given) as the compound, how does the Potency read?
A: The Potency was “inactive”.

Q: With CC(C)(C)NCC(O)c1ccc(O)c(CO)c1 (stereo not given) as the compound, how does the Potency read?
A: The Potency was “inactive”.

Q: With O=C(Nc1nc2ccccc2n1CCN1CCOCC1)c1cccc([N+](=O)[O-])c1 as the compound, how does the Potency read?
A: Its Potency is “inactive”.

Q: With CCC(=O)N[C@H]1CC[C@H](C(=O)N(C)c2ccc(-c3nc4ccccc4o3)cc2)C1 as the compound, how does the Potency read?
A: The Potency was “inactive”.

Q: For CC(c1cc2ccccc2s1)N(O)C(N)=O (stereo not given), which Potency is on record?
A: Its Potency is “inactive”.

Q: With Cc1cccc(-c2nn(C(=S)Nc3ccccc3)cc2-c2ccnc3ccccc23)n1 as the compound, how does the Potency read?
A: The Potency was “inactive”.

Q: Which Potency does the source give for CCCc1nn(C)c2c(=O)[nH]c(-c3cc(S(=O)(=O)N4CCN(C)CC4)ccc3OCC)nc12 here?
A: The Potency was “inactive”.

Q: For CN(C)c1ccc(C2Nc3ccc4ccccc4c3C3=C2C(=O)CC(C)(C)C3)cc1Br (stereo not given), which Potency is on record?
A: Its Potency is “inactive”.

Q: Which Potency does the source give for COc1nc(-c2ccc3c(c2)OCO3)n(-c2ccc(NC(=O)CSc3ccccc3)cc2)n1 here?
A: Its Potency is “inactive”.

Q: For CCCC(CCC)C(=O)O, which Potency is on record?
A: The Potency was “inactive”.

Q: With O=c1ncn2nc(Sc3ccc(F)cc3F)ccc2c1-c1c(Cl)cccc1Cl as the compound, how does the Potency read?
A: The Potency was “inactive”.

Q: For COc1c(Cl)cc2c([nH]c3cnccc32)c1NC(=O)c1cccnc1C, which Potency is on record?
A: The Potency was 26.2 µM (active).

Q: With CNC[C@H](O)c1cccc(O)c1 as the compound, how does the Potency read?
A: The Potency was “inactive”.
